According to the supplement of paper PMC6555819:

Columns and labels:
Assay in all cases: PBM binding z-score (relative to random genomic background probes); higher = stronger binding; sequences stand for … in GC…GCGATTGACAGCGTAGAATGAAGG
[1] = test system: PPARg:RXRa DBDmut IVT, anti-RXR (DBD mutation: RXRa K156A/R161A, NR concentration 270 nM, RXRa partner concentration 90 nM)
In short: (§1)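 On custom Agilent 4×180K arrays, double-stranded probes with 34-nt variable regions carried direct-repeat seeds, single-nucleotide variants, half-site ablations or random human genomic background. Ligand-free nuclear receptor dimers were applied for 1 h, and binding was read with antibodies against each partner (one per run). Binding z-scores come from regression-normalized fluorescence, with the random background probes as reference.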

[2] = test system: PPARg:RXRa IVT, anti-PPARg (NR concentration 270 nM, RXRa partner concentration 90 nM)
In short: as §1

[3] = test system: PPARg DBDmut:RXRa IVT, anti-PPARg (DBD mutation: PPARg1 K132A/R137A, NR concentration 270 nM, RXRa partner concentration 90 nM)
In short: as §1

[4] = test system: PPARg DBDmut IVT, anti-PPARg (DBD mutation: PPARg1 K132A/R137A, NR concentration 270 nM)
In short: as §1

[5] = test system: PPARg homodimer (NR concentration 180 nM)
In short: as §1

[6] = test system: PXR:RXRa (NR concentration 270 nM, RXRa partner concentration 90 nM)
In short: as §1

[7] = test system: PXR homodimer (NR concentration 270 nM)
In short: as §1

[8] = test system: RARa:RXR (NR concentration 270 nM, RXRa partner concentration 90 nM)
In short: as §1

[9] = test system: RARa homodimer (NR concentration 270 nM)
In short: as §1

[10] = test system: RARb:RXRa (NR concentration 270 nM, RXRa partner concentration 90 nM)
In short: as §1

[11] = test system: RARb homodimer (NR concentration 270 nM)
In short: as §1

[12] = test system: RARg:RXRa (NR concentration 270 nM, RXRa partner concentration 90 nM)
In short: as §1

[13] = test system: RARg homodimer (NR concentration 270 nM)
In short: as §1

[14] = test system: RXRa DBDmut IVT, anti-RXR (DBD mutation: RXRa K156A/R161A, NR concentration 90 nM)
In short: as §1

[15] = test system: RXRa homodimer (NR concentration 180 nM)
In short: as §1

[16] = test system: THRa:RXRa (NR concentration 90 nM, RXRa partner concentration 90 nM)
In short: as §1

[17] = test system: THRa homodimer (NR concentration 90 nM)
In short: as §1

[18] = test system: VDR homodimer (NR concentration 270 nM)
In short: as §1

## CCTCCTGGGCCAAAGGTCATTGATTCCAATGCTC
[1]
  PBM binding z-score: 1.03
[2]
  PBM binding z-score: 4.67
[3]
  PBM binding z-score: -0.712
[4]
  PBM binding z-score: -0.452
[5]
  PBM binding z-score: 3.43
[6]
  PBM binding z-score: 5.26
[7]
  PBM binding z-score: 1.79
[8]
  PBM binding z-score: 5.99
[9]
  PBM binding z-score: 0.948
[10]
  PBM binding z-score: 4.3
[11]
  PBM binding z-score: 4.24
[12]
  PBM binding z-score: 5.81
[13]
  PBM binding z-score: 4.61
[14]
  PBM binding z-score: 0.646
[15]
  PBM binding z-score: 6.35
[16]
  PBM binding z-score: 3.17
[17]
  PBM binding z-score: 0.804
[18]
  PBM binding z-score: 2.32

## GCTGCTAGGTCAGGTAGGTCAGCTAACGGGTACG
[1]
  PBM binding z-score: 3.3
[2]
  PBM binding z-score: 3.37
[3]
  PBM binding z-score: -0.274
[4]
  PBM binding z-score: -0.592
[5]
  PBM binding z-score: 1.34
[6]
  PBM binding z-score: 1.65
[7]
  PBM binding z-score: -0.0271
[8]
  PBM binding z-score: 1.95
[9]
  PBM binding z-score: -0.315
[10]
  PBM binding z-score: 3.87
[11]
  PBM binding z-score: 4.09
[12]
  PBM binding z-score: 4.09
[13]
  PBM binding z-score: 4.85
[14]
  PBM binding z-score: 0.899
[15]
  PBM binding z-score: 2.38
[16]
  PBM binding z-score: 2.78
[17]
  PBM binding z-score: 0.866
[18]
  PBM binding z-score: 0.966

## CGTCCAAGGCCATAGGAGGTCAGTGAAGACAGAT
[1]
  PBM binding z-score: 0.496
[2]
  PBM binding z-score: 1.69
[3]
  PBM binding z-score: -0.275
[4]
  PBM binding z-score: -0.658
[5]
  PBM binding z-score: 0.925
[6]
  PBM binding z-score: 3.03
[7]
  PBM binding z-score: 1.16
[8]
  PBM binding z-score: 2
[9]
  PBM binding z-score: -0.0451
[10]
  PBM binding z-score: 2.9
[11]
  PBM binding z-score: 3.61
[12]
  PBM binding z-score: 2.74
[13]
  PBM binding z-score: 3.57
[14]
  PBM binding z-score: 0.911
[15]
  PBM binding z-score: 1.74
[16]
  PBM binding z-score: 3.89
[17]
  PBM binding z-score: 1.18
[18]
  PBM binding z-score: 1.42

## CCTAGTTGGTGAAGGTCACACACGCTATAGGTAC
[1]
  PBM binding z-score: 1.01
[2]
  PBM binding z-score: 2.4
[3]
  PBM binding z-score: 1.24
[4]
  PBM binding z-score: 0.782
[5]
  PBM binding z-score: 2.47
[6]
  PBM binding z-score: 3.34
[7]
  PBM binding z-score: 1.34
[8]
  PBM binding z-score: 3.61
[9]
  PBM binding z-score: 1.61
[10]
  PBM binding z-score: 3.74
[11]
  PBM binding z-score: 4.26
[12]
  PBM binding z-score: 4.01
[13]
  PBM binding z-score: 4.06
[14]
  PBM binding z-score: 1.36
[15]
  PBM binding z-score: 3.65
[16]
  PBM binding z-score: 2.89
[17]
  PBM binding z-score: 1.2
[18]
  PBM binding z-score: 2.3

## TCTAGCAGGCCAGGGGGTCACTCAAGAGGTACGG
[1]
  PBM binding z-score: 1.72
[2]
  PBM binding z-score: 3.02
[3]
  PBM binding z-score: 2.08
[4]
  PBM binding z-score: 1.84
[5]
  PBM binding z-score: 2.2
[6]
  PBM binding z-score: 4.43
[7]
  PBM binding z-score: 0.579
[8]
  PBM binding z-score: 5.03
[9]
  PBM binding z-score: 0.104
[10]
  PBM binding z-score: 3.16
[11]
  PBM binding z-score: 3.61
[12]
  PBM binding z-score: 5.22
[13]
  PBM binding z-score: 4.08
[14]
  PBM binding z-score: 1.3
[15]
  PBM binding z-score: 5.38
[16]
  PBM binding z-score: 3.35
[17]
  PBM binding z-score: 1.52
[18]
  PBM binding z-score: 2.91

## TCTCGGAGGACACGAAGGTCTGAGCTTTCCAGAG
[1]
  PBM binding z-score: 1.12
[2]
  PBM binding z-score: -0.0413
[3]
  PBM binding z-score: -0.829
[4]
  PBM binding z-score: -1.69
[5]
  PBM binding z-score: -0.904
[6]
  PBM binding z-score: -0.33
[7]
  PBM binding z-score: -0.787
[8]
  PBM binding z-score: 0.107
[9]
  PBM binding z-score: -1.21
[10]
  PBM binding z-score: 1.46
[11]
  PBM binding z-score: 0.657
[12]
  PBM binding z-score: 0.331
[13]
  PBM binding z-score: 1.01
[14]
  PBM binding z-score: 0.323
[15]
  PBM binding z-score: -0.0356
[16]
  PBM binding z-score: 1.12
[17]
  PBM binding z-score: 0.262
[18]
  PBM binding z-score: -0.384

## GCTTGTAGATCAAGGTTTAGAAAGACTAAGCTAA
[1]
  PBM binding z-score: 1.06
[2]
  PBM binding z-score: 0.361
[3]
  PBM binding z-score: -0.41
[4]
  PBM binding z-score: 0.0012
[5]
  PBM binding z-score: -0.0341
[6]
  PBM binding z-score: -0.479
[7]
  PBM binding z-score: -0.437
[8]
  PBM binding z-score: -0.166
[9]
  PBM binding z-score: 0.111
[10]
  PBM binding z-score: -0.486
[11]
  PBM binding z-score: -0.764
[12]
  PBM binding z-score: -0.251
[13]
  PBM binding z-score: -0.299
[14]
  PBM binding z-score: -0.0471
[15]
  PBM binding z-score: -0.469
[16]
  PBM binding z-score: -0.36
[17]
  PBM binding z-score: -0.736
[18]
  PBM binding z-score: -0.186

## AGTCAAAGTTCAGAACGAGGTAACGTAAAGCACG
[1]
  PBM binding z-score: 0.0651
[2]
  PBM binding z-score: 2.1
[3]
  PBM binding z-score: 0.709
[4]
  PBM binding z-score: 0.236
[5]
  PBM binding z-score: 1.58
[6]
  PBM binding z-score: 3.14
[7]
  PBM binding z-score: 1.5
[8]
  PBM binding z-score: 2.94
[9]
  PBM binding z-score: 0.271
[10]
  PBM binding z-score: 4.01
[11]
  PBM binding z-score: 2.66
[12]
  PBM binding z-score: 4.62
[13]
  PBM binding z-score: 4.15
[14]
  PBM binding z-score: 3.09
[15]
  PBM binding z-score: 2.76
[16]
  PBM binding z-score: 3.63
[17]
  PBM binding z-score: 0.7
[18]
  PBM binding z-score: 1.94
